Results reported in the supplement of paper PMC7411054.
Structures can show the parent of a compound that is named as a salt.

Assays:
Details in all cases: treatment time: 24 h
A549-ACTB-RAB5A [1] = test: lowest phenotypically active concentration; higher = less potent
Method in brief: (§1)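 Fifteen reporter lines derived from A549, HepG2 and WPMY1 cells by gene editing, carrying BFP for segmentation plus GFP and RFP/FusionRed markers, were exposed to 0.3, 1, 3 or 9 µM for 24 h in four wells each and imaged live. Live-cell features from each well were normalised to solvent control wells. A well set counted as deviating when ≥3 of 4 wells lay beyond the 95th percentile of control Euclidean distances, and as reproducible when the median replicate Pearson correlation exceeded the 95th percentile of non-replicates. Phenotypic activity was assigned only when both criteria were met.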

A549-GM130-SQSTM1 [2] = test: as above
Method in brief: as §1

A549-TUBA1B-RELA [3] = test: as above
Method in brief: as §1

WPMY1-CANX-COX4 [4] = test: as above
Method in brief: as §1

A549-ACTB-RAB5A [5] = test: phenotypically active (imaging signature differs from DMSO and reproducible) at any of 0.3-9 uM (binary (1 = active, 0 = inactive)); higher = active
Method in brief: as §1

A549-CANX-COX4 = test: as above
Method in brief: as §1

A549-GM130-SQSTM1 [6] = test: as above
Method in brief: as §1

A549-TP53BP1-CLTA = test: as above
Method in brief: as §1

A549-TUBA1B-RELA [7] = test: as above
Method in brief: as §1

HepG2-ACTB-RAB5A [8] = test: as above
Method in brief: as §1

HepG2-CANX-COX4 = test: as above
Method in brief: as §1

HepG2-GM130-SQSTM1 = test: as above
Method in brief: as §1

HepG2-TP53BP1-CLTA = test: as above
Method in brief: as §1

HepG2-TUBA1B-RELA = test: as above
Method in brief: as §1

WPMY1-ACTB-RAB5A = test: as above
Method in brief: as §1

WPMY1-CANX-COX4 [9] = test: as above
Method in brief: as §1

WPMY1-GM130-SQSTM1 = test: as above
Method in brief: as §1

WPMY1-TP53BP1-CLTA = test: as above
Method in brief: as §1

WPMY1-TUBA1B-RELA = test: as above
Method in brief: as §1

HepG2-ACTB-RAB5A [10] = test: lowest phenotypically active concentration; higher = less potent
Method in brief: as §1

Cn1cc(C2=C(c3ccc(Cl)cc3Cl)C(=O)NC2=O)c2ccccc21
1 µM: lowest phenotypically active concentration (A549-ACTB-RAB5A [1]) | lowest phenotypically active concentration (A549-TUBA1B-RELA [3]) | lowest phenotypically active concentration (WPMY1-CANX-COX4 [4])
active: phenotypically active (A549-ACTB-RAB5A [5]) 1 | phenotypically active (A549-GM130-SQSTM1 [6]) 1 | phenotypically active (A549-TP53BP1-CLTA) 1 | phenotypically active (A549-TUBA1B-RELA [7]) 1 | phenotypically active (HepG2-GM130-SQSTM1) 1 | phenotypically active (HepG2-TP53BP1-CLTA) 1 | phenotypically active (WPMY1-CANX-COX4 [9]) 1 | phenotypically active (WPMY1-GM130-SQSTM1) 1 | phenotypically active (WPMY1-TP53BP1-CLTA) 1
≤ 0.3 µM: lowest phenotypically active concentration (A549-GM130-SQSTM1 [2])
inactive: phenotypically active (A549-CANX-COX4) 0 | phenotypically active (HepG2-ACTB-RAB5A [8]) 0 | phenotypically active (HepG2-CANX-COX4) 0 | phenotypically active (HepG2-TUBA1B-RELA) 0 | phenotypically active (WPMY1-ACTB-RAB5A) 0 | phenotypically active (WPMY1-TUBA1B-RELA) 0

Cc1noc(C)c1Cn1cc(C#N)c2cc(Oc3ccc(NC(=O)[C@@H]4CCCN4)cc3)ccc21
inactive: phenotypically active (A549-CANX-COX4) 0 | phenotypically active (HepG2-ACTB-RAB5A [8]) 0 | phenotypically active (HepG2-CANX-COX4) 0
active: phenotypically active (A549-ACTB-RAB5A [5]) 1 | phenotypically active (A549-GM130-SQSTM1 [6]) 1 | phenotypically active (A549-TP53BP1-CLTA) 1 | phenotypically active (A549-TUBA1B-RELA [7]) 1 | phenotypically active (HepG2-GM130-SQSTM1) 1 | phenotypically active (HepG2-TP53BP1-CLTA) 1 | phenotypically active (HepG2-TUBA1B-RELA) 1 | phenotypically active (WPMY1-ACTB-RAB5A) 1 | phenotypically active (WPMY1-CANX-COX4 [9]) 1 | phenotypically active (WPMY1-GM130-SQSTM1) 1 | phenotypically active (WPMY1-TP53BP1-CLTA) 1 | phenotypically active (WPMY1-TUBA1B-RELA) 1
9 µM: lowest phenotypically active concentration (A549-ACTB-RAB5A [1]) | lowest phenotypically active concentration (A549-GM130-SQSTM1 [2]) | lowest phenotypically active concentration (A549-TUBA1B-RELA [3]) | lowest phenotypically active concentration (WPMY1-CANX-COX4 [4])

COc1ccc(CCNCc2ccc(OCc3ccc(Cl)nc3)c(OC)c2)cc1OC [SBE 13 hydrochloride]
inactive: phenotypically active (A549-CANX-COX4) 0 | phenotypically active (HepG2-CANX-COX4) 0 | phenotypically active (HepG2-GM130-SQSTM1) 0
9 µM: lowest phenotypically active concentration (A549-GM130-SQSTM1 [2]) | lowest phenotypically active concentration (HepG2-ACTB-RAB5A [10]) | lowest phenotypically active concentration (WPMY1-CANX-COX4 [4])
active: phenotypically active (A549-ACTB-RAB5A [5]) 1 | phenotypically active (A549-GM130-SQSTM1 [6]) 1 | phenotypically active (A549-TP53BP1-CLTA) 1 | phenotypically active (A549-TUBA1B-RELA [7]) 1 | phenotypically active (HepG2-ACTB-RAB5A [8]) 1 | phenotypically active (HepG2-TP53BP1-CLTA) 1 | phenotypically active (HepG2-TUBA1B-RELA) 1 | phenotypically active (WPMY1-ACTB-RAB5A) 1 | phenotypically active (WPMY1-CANX-COX4 [9]) 1 | phenotypically active (WPMY1-GM130-SQSTM1) 1 | phenotypically active (WPMY1-TP53BP1-CLTA) 1 | phenotypically active (WPMY1-TUBA1B-RELA) 1
3 µM: lowest phenotypically active concentration (A549-ACTB-RAB5A [1]) | lowest phenotypically active concentration (A549-TUBA1B-RELA [3])

COc1cc(N2CCC(N)CC2)ccc1Nc1ncc(Cl)c(-c2c[nH]c3ccccc23)n1
≤ 0.3 µM: lowest phenotypically active concentration (A549-GM130-SQSTM1 [2])
inactive: phenotypically active (A549-CANX-COX4) 0
3 µM: lowest phenotypically active concentration (A549-ACTB-RAB5A [1]) | lowest phenotypically active concentration (HepG2-ACTB-RAB5A [10])
1 µM: lowest phenotypically active concentration (A549-TUBA1B-RELA [3]) | lowest phenotypically active concentration (WPMY1-CANX-COX4 [4])
active: phenotypically active (A549-ACTB-RAB5A [5]) 1 | phenotypically active (A549-GM130-SQSTM1 [6]) 1 | phenotypically active (A549-TP53BP1-CLTA) 1 | phenotypically active (A549-TUBA1B-RELA [7]) 1 | phenotypically active (HepG2-ACTB-RAB5A [8]) 1 | phenotypically active (HepG2-CANX-COX4) 1 | phenotypically active (HepG2-GM130-SQSTM1) 1 | phenotypically active (HepG2-TP53BP1-CLTA) 1 | phenotypically active (HepG2-TUBA1B-RELA) 1 | phenotypically active (WPMY1-ACTB-RAB5A) 1 | phenotypically active (WPMY1-CANX-COX4 [9]) 1 | phenotypically active (WPMY1-GM130-SQSTM1) 1 | phenotypically active (WPMY1-TP53BP1-CLTA) 1 | phenotypically active (WPMY1-TUBA1B-RELA) 1

Cc1ccc(NC2=CC(=O)c3sc(C)nc3C2=O)cc1 [Ryuvidine]
inactive: phenotypically active (A549-CANX-COX4) 0 | phenotypically active (HepG2-CANX-COX4) 0 | phenotypically active (HepG2-TUBA1B-RELA) 0 | phenotypically active (WPMY1-TP53BP1-CLTA) 0
active: phenotypically active (A549-ACTB-RAB5A [5]) 1 | phenotypically active (A549-GM130-SQSTM1 [6]) 1 | phenotypically active (A549-TP53BP1-CLTA) 1 | phenotypically active (A549-TUBA1B-RELA [7]) 1 | phenotypically active (HepG2-ACTB-RAB5A [8]) 1 | phenotypically active (HepG2-GM130-SQSTM1) 1 | phenotypically active (HepG2-TP53BP1-CLTA) 1 | phenotypically active (WPMY1-ACTB-RAB5A) 1 | phenotypically active (WPMY1-CANX-COX4 [9]) 1 | phenotypically active (WPMY1-GM130-SQSTM1) 1 | phenotypically active (WPMY1-TUBA1B-RELA) 1
3 µM: lowest phenotypically active concentration (A549-TUBA1B-RELA [3]) | lowest phenotypically active concentration (HepG2-ACTB-RAB5A [10]) | lowest phenotypically active concentration (WPMY1-CANX-COX4 [4])
9 µM: lowest phenotypically active concentration (A549-ACTB-RAB5A [1]) | lowest phenotypically active concentration (A549-GM130-SQSTM1 [2])
